PubChem BioAssay
Calls of active or inactive are those of the source.

Experiments:
[1] = tested on: PRMT1 (protein arginine N-methyltransferase 1); experiment: small molecules binding arginine methyltransferase PRMT1 – biochemical, small-molecule microarray, 635 nm fluorescence, primary screen (AID 1088); conditions: higher = more signal;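 also: binding of Prmt1 protein to compounds spotted on small-molecule microarray slides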
[2] = growth effects on S. cerevisiae YJM789 – YJM789 clinical isolate, OD600, 24 h, basal, primary screen (AID 1089); conditions: higher = more signal, called active from +8 up or from −8 down;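 also: growth of clinical yeast isolate S. cerevisiae YJM 789 seeded 1000 cells per well; test concentration not given here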
[3] = S. pombe growth modifiers, basal conditions – strain 972, OD600, 24 h, no modulator, primary screen (AID 1090);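 also: basal condition with compound alone and no growth modifier present; test concentration not given here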; conditions: S. pombe 972 growth, higher = more signal, called active from +8 up or from −8 down
[4] = budding yeast growth modifiers under rapamycin – strain BY4716, OD600, 96 h, primary screen (AID 1091); also: test concentration not given here; conditions: S. cerevisiae BY4716 + rapamycin, higher = more signal, called active from +8 up or from −8 down
[5] = molecular target: Torsin-1A-interacting protein 2 (Homo sapiens) (UniProt Q8NFQ8); experiment: small molecules binding lysate-expressed LULL1 – cell lysate, human LULL1 lysate, 635/667 nm fluorescence, primary screen (AID 1092); conditions: small-molecule microarray, hLULL1 lysate binding, 635 nm fluorescence; higher = more signal;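 also: probe is lysate of COS7 cells overexpressing human LULL1; score merges per-feature 667 nm fluorescence with signal-to-noise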
Chain of Torsin-1A-interacting protein 2 (Homo sapiens) (Q8NFQ8 whole entry, looked up): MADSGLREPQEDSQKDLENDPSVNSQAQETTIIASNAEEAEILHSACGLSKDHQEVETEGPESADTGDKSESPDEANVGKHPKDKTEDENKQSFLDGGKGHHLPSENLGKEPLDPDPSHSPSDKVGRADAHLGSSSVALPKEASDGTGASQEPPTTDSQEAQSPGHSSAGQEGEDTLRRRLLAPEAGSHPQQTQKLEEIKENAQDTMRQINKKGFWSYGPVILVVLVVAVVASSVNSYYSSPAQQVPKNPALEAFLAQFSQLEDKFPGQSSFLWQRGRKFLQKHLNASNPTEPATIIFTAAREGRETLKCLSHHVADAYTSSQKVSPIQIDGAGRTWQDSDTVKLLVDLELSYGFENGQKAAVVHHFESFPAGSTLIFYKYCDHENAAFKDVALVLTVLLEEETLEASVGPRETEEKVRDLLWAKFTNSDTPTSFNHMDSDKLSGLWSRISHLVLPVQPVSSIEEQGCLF

[6] = optical density change of DRC41 E. coli – strain DRC41, OD650, 24 h, E. coli filamentation project, primary screen (AID 1093);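 also: MC1000 strain lacking acrAB efflux and sulA so SOS filamentation is blocked; test concentration not given here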; conditions: E. coli DRC41 growth, higher = more signal, called active from +8 up or from −8 down
[7] = probe aLefty2 binding to arrayed compounds – biochemical, biotinylated probe, 635/667 nm fluorescence, primary screen (AID 1094); conditions: small-molecule microarray, higher = more signal;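 also: score merges spot fluorescence near 667 nm with spot signal-to-noise ratio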
[8] = tested on: Noggin (protein binding on small-molecule microarray); experiment: small molecules binding Noggin protein – biochemical, 635/667 nm fluorescence, primary screen (AID 1095); conditions: 635 nm fluorescence, higher = more signal;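 also: score merges 667 nm feature fluorescence with signal to noise over triplicate slides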
[9] = molecular target: Neurogenic locus notch homolog protein 3 (Homo sapiens) (UniProt Q9UM47); experiment: small molecules binding NOTCH3 protein – biochemical, 635/667 nm fluorescence, primary screen (AID 1096); conditions: small-molecule microarray, 635 nm fluorescence, higher = more signal
Chain of Neurogenic locus notch homolog protein 3 (Homo sapiens) (Q9UM47 whole entry, looked up): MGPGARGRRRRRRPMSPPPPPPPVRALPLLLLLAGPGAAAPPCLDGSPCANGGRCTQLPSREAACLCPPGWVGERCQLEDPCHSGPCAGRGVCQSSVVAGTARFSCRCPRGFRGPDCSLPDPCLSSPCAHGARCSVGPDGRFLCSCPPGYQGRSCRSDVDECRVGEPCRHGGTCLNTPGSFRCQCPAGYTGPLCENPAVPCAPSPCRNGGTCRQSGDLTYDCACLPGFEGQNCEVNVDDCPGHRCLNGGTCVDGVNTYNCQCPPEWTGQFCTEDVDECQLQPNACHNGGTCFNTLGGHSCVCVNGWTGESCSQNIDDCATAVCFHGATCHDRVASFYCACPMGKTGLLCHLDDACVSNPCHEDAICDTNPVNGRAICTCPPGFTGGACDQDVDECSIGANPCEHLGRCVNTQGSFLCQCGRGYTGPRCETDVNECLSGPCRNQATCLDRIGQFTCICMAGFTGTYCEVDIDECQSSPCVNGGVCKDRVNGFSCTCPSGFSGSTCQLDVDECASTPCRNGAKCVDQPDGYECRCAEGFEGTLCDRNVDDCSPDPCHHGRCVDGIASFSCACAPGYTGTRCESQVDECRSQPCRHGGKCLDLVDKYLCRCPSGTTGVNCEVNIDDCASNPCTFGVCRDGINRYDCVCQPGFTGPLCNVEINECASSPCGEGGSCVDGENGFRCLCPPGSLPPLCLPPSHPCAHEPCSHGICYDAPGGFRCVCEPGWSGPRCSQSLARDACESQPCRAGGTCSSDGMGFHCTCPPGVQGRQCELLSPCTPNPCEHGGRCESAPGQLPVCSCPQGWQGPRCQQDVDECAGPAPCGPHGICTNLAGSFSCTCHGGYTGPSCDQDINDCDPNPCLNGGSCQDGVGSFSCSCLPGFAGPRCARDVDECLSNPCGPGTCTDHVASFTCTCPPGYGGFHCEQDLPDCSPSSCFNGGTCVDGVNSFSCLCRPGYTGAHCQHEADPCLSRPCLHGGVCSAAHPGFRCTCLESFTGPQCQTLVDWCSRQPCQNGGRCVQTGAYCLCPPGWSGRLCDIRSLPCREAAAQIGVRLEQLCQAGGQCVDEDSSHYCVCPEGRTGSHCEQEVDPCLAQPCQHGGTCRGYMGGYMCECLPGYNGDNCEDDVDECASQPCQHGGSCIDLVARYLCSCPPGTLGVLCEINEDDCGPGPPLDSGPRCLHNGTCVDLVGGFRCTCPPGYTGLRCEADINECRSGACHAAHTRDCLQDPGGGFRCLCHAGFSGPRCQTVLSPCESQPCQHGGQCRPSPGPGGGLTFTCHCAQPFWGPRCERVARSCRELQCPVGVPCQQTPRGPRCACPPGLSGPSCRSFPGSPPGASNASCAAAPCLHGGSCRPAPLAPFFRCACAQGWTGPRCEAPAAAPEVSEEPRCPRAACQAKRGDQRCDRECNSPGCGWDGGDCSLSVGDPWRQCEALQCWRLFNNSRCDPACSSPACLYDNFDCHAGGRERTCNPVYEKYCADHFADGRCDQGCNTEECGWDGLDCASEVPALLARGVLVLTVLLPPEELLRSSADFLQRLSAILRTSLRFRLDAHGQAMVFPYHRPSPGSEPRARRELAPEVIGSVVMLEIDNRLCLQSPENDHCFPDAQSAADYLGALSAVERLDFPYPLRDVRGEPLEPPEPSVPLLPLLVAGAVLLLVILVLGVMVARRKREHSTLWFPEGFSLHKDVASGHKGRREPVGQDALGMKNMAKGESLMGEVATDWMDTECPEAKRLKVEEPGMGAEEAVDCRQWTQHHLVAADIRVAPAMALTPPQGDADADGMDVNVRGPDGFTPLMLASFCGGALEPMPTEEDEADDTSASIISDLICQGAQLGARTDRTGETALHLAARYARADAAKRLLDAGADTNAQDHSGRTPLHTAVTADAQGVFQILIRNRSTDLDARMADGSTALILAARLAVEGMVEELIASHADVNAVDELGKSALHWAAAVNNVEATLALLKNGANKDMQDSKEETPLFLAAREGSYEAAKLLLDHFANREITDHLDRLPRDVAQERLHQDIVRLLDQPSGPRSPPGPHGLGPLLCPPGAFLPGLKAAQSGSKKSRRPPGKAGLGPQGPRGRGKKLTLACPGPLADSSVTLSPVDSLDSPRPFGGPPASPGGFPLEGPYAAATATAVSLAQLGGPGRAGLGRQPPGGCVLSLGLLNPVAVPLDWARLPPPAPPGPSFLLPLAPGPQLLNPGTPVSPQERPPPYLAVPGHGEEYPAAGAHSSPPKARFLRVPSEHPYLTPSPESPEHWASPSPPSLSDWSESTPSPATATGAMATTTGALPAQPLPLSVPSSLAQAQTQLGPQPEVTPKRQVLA

[10] = probe aEGFR binding to arrayed compounds – biochemical, biotinylated probe, 635/667 nm fluorescence, primary screen (AID 1097); conditions: small-molecule microarray, higher = more signal;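 also: probe is a biotinylated anti-EGFR antibody binding compounds printed on slides; score combines fluorescence near 667 nm and signal to noise of each spot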
[11] = tested on: Plasmodium falciparum Sir2 (PF13_0152, Sir2A); experiment: Plasmodium falciparum Sir2A binding compounds – biochemical, small-molecule microarray, 635 nm fluorescence, primary screen (AID 1098); conditions: fluorescence 635 nm, higher = more signal;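 also: score merges spot fluorescence intensity with its signal-to-noise ratio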
[12] = probe aDKK1 binding to arrayed compounds – biochemical, biotinylated probe, 635/667 nm fluorescence, primary screen (AID 1099); conditions: small-molecule microarray, higher = more signal;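 also: score merges 667nm spot fluorescence with signal to noise across triplicate slides; reference of the scale not given here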
[13] = probe aCHRDL2 binding to arrayed compounds – biochemical, biotinylated probe, 635/667 nm fluorescence, primary screen (AID 1100); conditions: small-molecule microarray, higher = more signal
[14] = change in splice reporter luminescence, either direction, cell-based, HEK293, spliceosome inhibition project, primary screen (AID 1101); conditions: HEK293 splicing luciferase reporter, 24 h, higher = more signal, called active from +8 up or from −8 down;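 also: HEK293 cells carrying a splicing-competent luciferase reporter gene; test concentration not given here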
[15] = molecular target: Fibroblast growth factor 10 (Homo sapiens) (UniProt O15520); experiment: compounds binding fibroblast growth factor 10 – biochemical, small-molecule microarray, 635 nm fluorescence, primary screen (AID 1102); conditions: FGF10 binding, fluorescence 635 nm, higher = more signal
Chain of Fibroblast growth factor 10 (Homo sapiens) (O15520 whole entry, looked up): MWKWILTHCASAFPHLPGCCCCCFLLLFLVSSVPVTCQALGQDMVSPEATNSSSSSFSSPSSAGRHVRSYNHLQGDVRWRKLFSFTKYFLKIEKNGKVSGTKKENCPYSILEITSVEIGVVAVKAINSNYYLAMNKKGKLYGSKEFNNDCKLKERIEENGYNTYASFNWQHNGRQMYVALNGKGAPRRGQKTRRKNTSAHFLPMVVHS

[16] = tested on: glycogen synthase kinase-3 (GSK3A per assay name; protocol says GSK3B); experiment: compounds binding glycogen synthase kinase-3 – biochemical, small-molecule microarray, 635 nm fluorescence, GSK3A, primary screen (AID 1103); conditions: fluorescence 635 nm, higher = more signal; also: the record names both GSK3A and GSK3B
[17] = molecular target: Epidermal growth factor receptor (Homo sapiens) (UniProt P00533); experiment: compounds binding epidermal growth factor receptor – biochemical, small-molecule microarray, 635 nm fluorescence, primary screen (AID 1104); conditions: EGFR binding, higher = more signal;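 also: score merges 667 nm emission intensity with spot signal to noise over triplicate slides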
Chain of Epidermal growth factor receptor (Homo sapiens) (P00533 whole entry, looked up): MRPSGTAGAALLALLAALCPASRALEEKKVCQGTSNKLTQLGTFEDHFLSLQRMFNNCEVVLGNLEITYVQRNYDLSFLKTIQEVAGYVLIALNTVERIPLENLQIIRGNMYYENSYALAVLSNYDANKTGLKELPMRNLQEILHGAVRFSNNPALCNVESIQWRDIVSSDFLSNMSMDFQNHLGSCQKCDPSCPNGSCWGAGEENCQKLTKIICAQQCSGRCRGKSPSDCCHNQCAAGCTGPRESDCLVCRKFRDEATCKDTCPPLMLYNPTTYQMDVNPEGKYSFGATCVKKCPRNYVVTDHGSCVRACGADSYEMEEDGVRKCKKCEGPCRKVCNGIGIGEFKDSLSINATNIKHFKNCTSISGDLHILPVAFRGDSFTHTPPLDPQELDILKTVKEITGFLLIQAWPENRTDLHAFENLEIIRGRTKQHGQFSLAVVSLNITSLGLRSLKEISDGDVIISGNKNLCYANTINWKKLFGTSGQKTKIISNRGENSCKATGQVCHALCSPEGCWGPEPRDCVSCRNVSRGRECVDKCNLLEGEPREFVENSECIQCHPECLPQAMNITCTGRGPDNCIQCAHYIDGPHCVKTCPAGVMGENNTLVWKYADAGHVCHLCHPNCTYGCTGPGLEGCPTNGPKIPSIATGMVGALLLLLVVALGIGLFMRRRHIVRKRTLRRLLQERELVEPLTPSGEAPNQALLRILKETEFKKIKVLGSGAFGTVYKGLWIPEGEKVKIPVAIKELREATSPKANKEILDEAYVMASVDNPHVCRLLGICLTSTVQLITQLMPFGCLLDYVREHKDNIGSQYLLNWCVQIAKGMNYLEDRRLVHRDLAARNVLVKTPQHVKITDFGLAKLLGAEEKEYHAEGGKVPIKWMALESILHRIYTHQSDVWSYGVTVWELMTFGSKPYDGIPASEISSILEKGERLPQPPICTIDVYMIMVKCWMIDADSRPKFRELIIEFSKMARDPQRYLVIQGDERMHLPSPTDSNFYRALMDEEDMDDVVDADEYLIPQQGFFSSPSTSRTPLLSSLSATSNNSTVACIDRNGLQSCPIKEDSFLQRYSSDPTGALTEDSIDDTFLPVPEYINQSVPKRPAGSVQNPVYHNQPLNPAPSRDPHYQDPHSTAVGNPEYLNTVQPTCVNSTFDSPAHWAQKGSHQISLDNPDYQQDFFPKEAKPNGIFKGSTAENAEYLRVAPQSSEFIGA

[18] = molecular target: Follistatin-related protein 3 (Homo sapiens) (UniProt O95633); experiment: compounds binding follistatin-related protein 3 – biochemical, small-molecule microarray, 635 nm fluorescence, primary screen (AID 1105); conditions: FSTL3 binding, higher = more signal;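 also: score merges emission near 667 nm and signal to noise per printed spot across three slides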
Chain of Follistatin-related protein 3 (Homo sapiens) (O95633 whole entry, looked up): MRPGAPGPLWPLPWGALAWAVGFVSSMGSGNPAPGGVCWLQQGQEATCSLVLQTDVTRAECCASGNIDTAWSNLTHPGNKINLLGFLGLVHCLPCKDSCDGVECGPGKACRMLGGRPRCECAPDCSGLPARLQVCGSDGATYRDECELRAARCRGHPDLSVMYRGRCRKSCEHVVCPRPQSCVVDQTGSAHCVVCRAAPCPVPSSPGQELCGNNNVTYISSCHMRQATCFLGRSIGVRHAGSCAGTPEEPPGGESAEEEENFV

[19] = molecular target: Dickkopf-related protein 1 (Homo sapiens) (UniProt O94907); experiment: small molecules binding DKK1 protein – biochemical, small-molecule microarray, 635 nm fluorescence scan, primary screen (AID 1106); conditions: higher = more signal;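 also: score merges emission near 667 nm with signal to noise over three replicate slides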
Chain of Dickkopf-related protein 1 (Homo sapiens) (O94907 whole entry, looked up): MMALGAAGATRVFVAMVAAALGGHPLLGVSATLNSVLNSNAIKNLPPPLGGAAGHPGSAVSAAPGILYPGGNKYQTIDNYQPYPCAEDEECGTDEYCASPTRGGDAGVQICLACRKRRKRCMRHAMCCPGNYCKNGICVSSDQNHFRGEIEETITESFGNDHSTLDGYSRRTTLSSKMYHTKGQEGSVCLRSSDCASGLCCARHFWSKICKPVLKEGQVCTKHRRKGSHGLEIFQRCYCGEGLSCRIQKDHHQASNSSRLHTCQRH

[20] = tested on: Inhibin beta A chain (activin A); experiment: small molecules binding activin A – biochemical, small-molecule microarray, 635 nm fluorescence scan, primary screen (AID 1107); conditions: INHBA, higher = more signal;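 also: mouse activin A protein probed at 4.33 µg/mL on printed slides; score merges bound-protein fluorescence near 667 nm with spot signal-to-noise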

With `COCCOC(=O)N1C(=O)[C@@]2(c3cc(C#CCC(C(=O)OC)C(=O)OC)ccc31)[C@H](C(=O)NC[C@H](O)c1ccccc1)[C@H]1C(=O)O[C@H](c3ccccc3)[C@H](c3ccccc3)N1[C@@H]2c1ccc(O)cc1` the composite z-score [1] was 1.36, the z-score [2] was 1.05 (inactive) and the z-score [3] was 1.37 (inactive). The z-score [4] was 0.174 (inactive), the composite z-score [5] was 2.78 and the z-score [6] was -0.377 (inactive). It also gave a composite z-score [7] of -0.0845, a composite z-score [8] of -1.08 and a composite z-score [9] of 0.687. It also gave a composite z-score [10] of -0.0828, a composite z-score [11] of 1.17 and a composite z-score [12] of -0.0319. For the same molecule, the composite z-score [13] was 0.521, the z-score [14] was 0.556 (inactive) and the composite z-score [15] was 0.923. For the same molecule, the composite z-score [16] was 1.22, the composite z-score [17] was -0.239 and the composite z-score [18] was 0.186. The composite z-score [19] was -0.224 and the composite z-score [20] was -0.29.
In the case of `COc1ccc(C(=O)Nc2cccc(CN3C(=O)[C@]4(O[C@H](CCn5cc([C@H](O)c6ccccc6)nn5)[C@@H]([Si](C)(C)c5ccc(OC)cc5)[C@@H]4C)c4ccccc43)c2)cc1`, the composite z-score [1] was 0.682, the z-score [2] was -0.228 (inactive) and the z-score [3] was -1.99 (inactive). The z-score [4] was 0.678 (inactive), the composite z-score [5] was 1.38 and the z-score [6] was 1.48 (inactive). For the same molecule, the composite z-score [7] was -0.0674, the composite z-score [8] was 0.383 and the composite z-score [9] was 0.889. The composite z-score [10] was -0.128, the composite z-score [11] was 0.758 and the composite z-score [12] was 0.224. For the same molecule, the composite z-score [13] was 0.265, the z-score [14] was -2.49 (inactive) and the composite z-score [15] was 0.26. It also gave a composite z-score [16] of -0.266, a composite z-score [17] of -0.339 and a composite z-score [18] of 0.31. The composite z-score [19] was -0.132 and the composite z-score [20] was 1.41.
With `CCCNC(=O)[C@@]1(Sc2ccc(C)cc2)CC(=O)N(C2CCCCC2)[C@@H]1c1ccc(CO)cc1I` the composite z-score [1] was 1.56, the z-score [2] was -1.2 (inactive) and the z-score [3] was 0.554 (inactive). The z-score [4] was -0.133 (inactive), the composite z-score [5] was 2.44 and the z-score [6] was 0.19 (inactive). For the same molecule, the composite z-score [7] was -0.273, the composite z-score [8] was -0.447 and the composite z-score [9] was 0.298. The composite z-score [10] was -0.0643, the composite z-score [11] was 1.56 and the composite z-score [12] was 0.548. For the same molecule, the composite z-score [13] was 0.91, the z-score [14] was -0.703 (inactive) and the composite z-score [15] was 0.382. The composite z-score [16] was 0.718, the composite z-score [17] was -0.0215 and the composite z-score [18] was 0.192. It also gave a composite z-score [19] of -0.122 and a composite z-score [20] of -0.277.
For `CC(C)C[C@@H]1NC(=O)[C@H]2C[C@@H](C(=O)NCCCCCN)[C@@H](c3cccc(OCCO)c3)N2C1=O`, the composite z-score [1] was 0.808, the z-score [2] was -3.54 (inactive) and the z-score [3] was -0.726 (inactive). For the same molecule, the z-score [4] was -1.04 (inactive), the composite z-score [5] was 0.872 and the z-score [6] was 0.545 (inactive). It also gave a composite z-score [7] of 0.13, a composite z-score [8] of -0.993 and a composite z-score [9] of 0.135. It also gave a composite z-score [10] of -0.14, a composite z-score [11] of 0.481 and a composite z-score [12] of 0.206. The composite z-score [13] was 0.235, the z-score [14] was -1.76 (inactive) and the composite z-score [15] was -0.361. The composite z-score [16] was -0.389, the composite z-score [17] was 0.125 and the composite z-score [18] was -0.348. The composite z-score [19] was 0.183 and the composite z-score [20] was -0.762.
With `COc1ccc(C#Cc2ccc3c(c2)[C@]2(C(=O)N3)[C@H](c3ccc(OCCO)cc3)N3[C@H](c4ccccc4)[C@H](c4ccccc4)OC(=O)[C@H]3[C@@H]2C(=O)N2CCc3cc(OC)c(OC)cc3C2)cc1` the composite z-score [1] was 1.55, the z-score [2] was 2.27 (inactive) and the z-score [3] was 1.94 (inactive). For the same molecule, the z-score [4] was 4.57 (inactive), the composite z-score [5] was 2.81 and the z-score [6] was 0.0933 (inactive). For the same molecule, the composite z-score [7] was -0.209, the composite z-score [8] was 0.784 and the composite z-score [9] was 1.12. It also gave a composite z-score [10] of 0.481, a composite z-score [11] of 1.38 and a composite z-score [12] of 1.5. The composite z-score [13] was 0.185, the z-score [14] was -0.517 (inactive) and the composite z-score [15] was 1.23. It also gave a composite z-score [16] of 1.28, a composite z-score [17] of 0.871 and a composite z-score [18] of 1.01. The composite z-score [19] was 1.28 and the composite z-score [20] was -0.258.
